HepG2 viability = qHTS for Inhibitors of TGF-b: Cytotox Counterscreen; HepG2 CAGA-GFP viability, ATP luminescence, 18 h; Potency, µM (doses to about 46.1 µM), usual class: cytotoxic; actives 0.76% (n = 410,000)
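HepG2 CAGA-GFP cells (1000/well, DMEM with 1% FBS) received compound, then TGF-beta at 500 pg/mL final, and were incubated 18 hours at 37 degrees C. Viability was read by CellTiter-Glo luminescence. Media-only wells were set as complete cell-killing and DMSO as no toxicity.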
ATXN2 expr inh = Primary qHTS for Inhibitors of ATXN expression. actives 0.72% (n = 360,000). HEK-293 ATXN2-luciferase reporter, luminescence, 24 h. Potency, µM (titrated, usually from 57 µM), hits mostly inhibitors; further: nearly all actives have a fitted effect of over 55% in size
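ATXN2-luciferase reporter cells (luciferase flanked by upstream and downstream ATXN2 gene portions) were treated 24 h at 37 °C with compounds at up to 57 uM. SteadyGlo luminescence gave expression; GF-AFC fluorescence gave viability.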
ATXN viability = Viability Counterscreen for Primary qHTS for Inhibitors of ATXN expression; S2 cells (HEK-293 line with an ATXN2-luciferase reporter) viability, CellTiter-Fluor protease fluorescence, 24 h; Potency, µM (titrated, usually from 56.7 µM), usual class: cytotoxic; actives 0.49% (n = 400,000); further: nearly all actives have a fitted effect of over 40% in size
DT40 TDP1 CPT = qHTS for Inhibitors of human tyrosyl-DNA phosphodiesterase 1 (TDP1): qHTS in cells in presence of CPT; chicken DT40 Tdp1-/-;hTDP1 cells + 20 nM CPT, ATP luminescence, 48 h; AID 686979, 2013; Potency, µM (titrated, usually from 46.2 µM), most hits filed as inhibitors; actives 12% (n = 420,000); further: nearly all actives have a fitted effect of over 55% in size
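Chicken DT40 Tdp1-/- cells stably complemented with human TDP1 were seeded at 400 cells/well in medium containing 20 nM camptothecin, exposed to pin-transferred compounds, and grown at 37 °C for at least 48 hr. Viability was read as ATP luminescence.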
TGFb inhibitor = qHTS for Inhibitors of TGF-b; Potency, µM (top dose mostly 46.1 µM), usual class: inhibitors; AID 588855, 2011; actives 1.2% (n = 410,000); HepG2 CAGA-GFP TGF-b/SMAD3 reporter, GFP fluorescence, 18 h; TGF-beta stimulated, 500 pg/mL final; further: nearly all actives have a fitted effect of over 65% in size
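First, reporter cells (HEPG2 CAGA-GFP) rested 2 h at 37 degrees C. Next, compounds were pinned in and TGF-beta added to 500 pg/mL final. After 18 h, GFP was imaged per cell and summed per well.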
TDP1 cell noCPT = qHTS for Inhibitors of human tyrosyl-DNA phosphodiesterase 1 (TDP1): qHTS in cells in absence of CPT. Potency, µM (top dose mostly 46.2 µM), usual class: inhibitors. DT40 Tdp1-/- hTDP1 cells, no CPT, ATP luminescence, 48 h. AID 686978, 2013. actives 15% (n = 420,000); further: nearly all actives have a fitted effect of over 55% in size
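Cells were dispensed at 400 per well, compounds added by pin tool, plates incubated ≥48 hr at 37 °C, then CellTiter-Glo added for 30 min at room temperature before luminescence reading. Line: DT40 Tdp1-/- complemented with hTDP1; camptothecin omitted.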
Numbers stand for hits; n = inactive; u = inconclusive; x = no result given; [ ] = dose if it differs, or a comment. Rows were chosen to be rich in hits. Some 17% of all compounds tested hit in one or more screens of this group. The call rests on the fitted dose curve; in most records, active means well fitted curve in the direction sought with a large enough effect; inconclusive means small, poorly fitted or top-dose-only effect, or another doubt; inactive means no such curve, though single readings can be large; an effect the other way counts as inactive or inconclusive.

SMILES	HepG2 viability	ATXN2 expr inh	ATXN viability	DT40 TDP1 CPT	TGFb inhibitor	TDP1 cell noCPT
COc1ccccc1C(=O)N/C(=C\c1cn(C)c2ccccc12)C(=O)NCCCN1CCOCC1	n	x	n	n	n	u
CCc1nc(CN2CCOc3ccc(C(O)C4CCCCC4)cc3C2)c(C)[nH]1 (stereo unspecified)	x	x	u	u	x	18.4µM
COc1cccc(N2C(=O)CSC23C(=O)N(Cc2ccccc2)c2ccccc23)c1 (stereo unspecified)	n	n	n	x	n	x
O=C(N/N=C/c1cn(Cc2ccccc2)c2ccccc12)c1cccnc1	n	u	n	u	2.82µM	u
CCSc1nnc(NC(=O)CCCOc2ccc(C)cc2)s1	n	x	n	n	n	u
CCOC(=O)CCNC(=O)CCc1nnc(CCCc2ccccc2)o1	n	n	n	u	n	n
Cc1cccc(-n2cc(CN3CCN(Cc4nccn4C)CC3)c(-c3cccc(F)c3)n2)c1	n	x	u	u	u	u
CCOC(=O)C1=C(c2ccccc2)N=c2s/c(=C\c3ccco3)c(=O)n2C1c1cccs1 (stereo unspecified)	n	n	n	u	n	u
O=C(Nc1ccccc1O)c1ccc(NC(=O)C2CC2)cc1	n	n	n	11.6µM	n	11.6µM
O=C(CSc1oc(-c2ccccc2)nc1S(=O)(=O)c1ccc(Br)cc1)c1ccccc1	n	n	n	u	n	10µM
COc1cccc(-c2sc3ccc(OC)cc3c2C#CC2(O)CCCCC2)c1	n	n	n	u	u	23µM
CCN(CC)S(=O)(=O)c1ccc(N2CCN(C)CC2)c(NC(=O)COc2ccc(F)cc2Cl)c1	n	n	u	u	n	16.4µM
COc1cc(NC(=O)CN2C(=O)C(c3ccc(Cl)cc3)=NC23CCCCC3)cc(OC)c1	n	x	x	u	x	u
COc1ccc(CNC(=O)C(=O)NCC(c2cccnc2)N2CCN(c3ccccc3F)CC2)cc1 (stereo unspecified)	n	u	n	12µM	u	18µM
COCCNC(=S)N(C)[C@H]1C[C@H]2c3cc(Oc4ccccc4C)ccc3CCN2C(=O)[C@H]1[C@H](C)O	n	n	u	15µM	u	8.2µM
CCOC(=O)c1c(C)oc2ncnc(N3CCN(c4ccc(C)cc4C)CC3)c12	n	n	n	21µM	u	23µM
CCCCN(C(=O)CSCC(=O)Nc1cccc(C)c1)c1c(N)n(Cc2ccccc2)c(=O)[nH]c1=O	n	n	n	n	n	u
Cc1ccccc1OCCNC(=O)CSc1ccc(C(F)(F)F)cc1[N+](=O)[O-]	n	n	n	n	n	u
CN(C)c1ccc(C(CNC(=O)c2c(F)cccc2Cl)N2CCOCC2)cc1 (stereo unspecified)	n	x	x	n	n	n
COc1cccc(/C=C/c2nccc3ccccc23)c1OC	n	x	x	u	n	15.8µM
CC(=O)Nc1cc(NC(C)=O)cc(C(=O)N2CCCC3CCCCC32)c1 (stereo unspecified)	n	n	n	n	n	n
Cc1cccc(OCC(=O)Nc2ccc(-c3nc4cc(C)ccc4o3)c(O)c2)c1	n	n	n	15µM	n	u
Cc1ccc(CN2CCN(/N=C/c3ccc(O)c(O)c3)CC2)cc1	n	n	u	7.3µM	n	4.1µM
Cc1nnc(Sc2cc(NCCO)c([N+](=O)[O-])c3nonc23)s1	n	n[11.3 µM]	x	3.26µM	u	2.31µM
Nc1oc2ccccc2c(=O)c1-c1ccc2c(c1)OCO2	n	n	n	18.4µM	n	u
SMILES	HepG2 viability	ATXN2 expr inh	ATXN viability	DT40 TDP1 CPT	TGFb inhibitor	TDP1 cell noCPT
CN1c2ccccc2Sc2cc(N)ccc21	n	n	n	n	n	16.4µM
Fc1ccc(/C=C/c2ccc3ccccc3n2)cc1	n	x	x	2.8µM	u	2.8µM
O=C(Cn1c(=O)oc2ccccc21)Nc1ccccc1C(F)(F)F	n	n	n	u	n	6.51µM
COc1cc2c(cc1NC(=O)c1cc(-c3cccnc3)nc3ccc(C)cc13)oc1ccccc12	n	n	n	11.2µM	n	u
O=C1C(=C(c2ccccc2)N2CCOCC2)Cc2ccccc21	8.9µM	x	u	1.2µM	3.2µM	0.82µM
CNC(=O)Cn1cc(S(=O)(=O)Cc2ccccc2F)c2ccccc21	n	x	x	n	n	u
COc1ccc(C2CC(=O)Nc3c2c(C)nn3-c2nncc(-c3ccc(C)cc3)n2)c(OC)c1OC (stereo unspecified)	n	n	n	12µM	u	6.5µM
FC(F)(F)c1ccccc1Cc1c(-c2cccc(Cl)c2)nc2c3ccccc3ccn12	x	n	n	u	x	21µM
CNC(=O)c1ccc(-n2cccn2)nc1	n	n[11.3 µM]	n	n	n	n
Brc1cccc(-c2nn(-c3ccccc3)c3c2cnc2cc4c(cc23)OCO4)c1	n	n	n	n	n	n
CCOc1ccc(Nc2oc(/C=C/c3cccc(OC)c3)nc2C#N)cc1	n	n	x	u	u	23µM
Cc1ccc(N(CC(=O)NCc2ccccn2)S(=O)(=O)c2ccccc2)cc1C	n	n	n	n	n	n
COc1cc(CNc2ccc(S(N)(=O)=O)cc2)ccc1OCc1ccccc1F	n	n	n	18µM	n	u
COc1ccc(-n2nc(C(=O)NCC(=O)NCCCN3CCOCC3)c3ccccc3c2=O)cc1	n	n	n	n	n	n
CS(=O)(=O)c1ccccc1-c1nnc(NC(=O)c2cccc(N3C(=O)CCC3=O)c2)o1	n	n	n	n	n	n
Cc1ccc(-c2csc(=Nc3cccnc3)n2CCCn2ccnc2)cc1C	n	n	u	16.4µM	n	11.6µM
O=C(Nc1nccs1)c1sc2cc(Cl)ccc2c1Cl	n	n	u	u	u	u
CC(=O)c1ccc2c3c(ccc([N+](=O)[O-])c13)CC2	n	x	n	n	n	n
Cc1ccc(OCC(=O)Nc2nonc2-c2ccc(Br)cc2)cc1	n	n	n	n	n	n

Screens as filed in PubChem.
